Screens deposited in PubChem BioAssay by National Center for Advancing Translational Sciences (NCATS).
ClpP mod = qHTS Assay for Activators of ClpP; 340,000 compounds, 1.9% hits; purified B. subtilis ClpP, FRET peptide cleavage, 20 min; ATP-dependent Clp protease proteolytic subunit (Bacillus subtilis (strain 168)), P80244; Potency, µM (top dose mostly 57.5 µM); active means well fitted falling curve with a large enough effect; inconclusive means small, poorly fitted or top-dose-only effect; inactive means no such curve, though single readings can be large or run the other way; further: the source files actives as falling curves though it sought activators and does not explain the sign; nearly all actives have a fitted effect of over 65% in size
Target sequence (P80244 whole entry, looked up): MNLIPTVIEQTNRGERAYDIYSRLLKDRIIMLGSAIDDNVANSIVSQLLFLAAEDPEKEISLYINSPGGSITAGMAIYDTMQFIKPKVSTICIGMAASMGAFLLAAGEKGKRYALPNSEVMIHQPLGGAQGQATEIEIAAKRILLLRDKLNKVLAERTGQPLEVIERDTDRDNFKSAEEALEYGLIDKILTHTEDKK
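ClpP 10 microg/mL final, pH 8 Tris/KCl buffer with BSA, glycerol, Tween-20; compound pinned in; FRET-FV substrate; RT 20 min; Ex320/Em430; ΔFRET vs ADEP 5.8 microM, DMSO, no enzyme.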
IL-2 act = activates IL-2 in a cell-based reporter assay. IL-2 activation reporter assay, cell-based qHTS; stimulated with anti-CD3/CD4/CD28 beads; in transgenic mouse T cells. 360,000 compounds, 0.065% hits. activation, % (series mostly up to about 46 µM); in the data active means activation above about 50%; inconclusive means mostly about 30% to 49%
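Readout: EGFP and DsRed signals by fluorescent plate cytometry. Unstimulated transgenic mouse T cells received compound 60 min before antibody-bead stimulation, then incubated 18 h at 37 degrees C.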
NPSR antagonist = blocks cAMP signaling of the human neuropeptide S receptor; CHO-NPSR cells, cAMP TR-FRET, antagonist mode; Potency, µM (titrated, usually from 38.3 µM), hits mostly inhibitors; 220,000 compounds, 1% hits; AID 1461; further: nearly all actives have a fitted effect of over 50% in size
PKM2 activator = PKM2 (human) enzyme activation; P14618; 260,000 compounds, 0.34% hits; Potency, µM (doses to about 57.5 µM), most hits filed as activators; purified PKM2, Kinase-Glo ATP luminescence, activation; response scale: 0% is enzyme alone, no compound; further: nearly all actives have a fitted effect of over 55% in size
Target sequence (P14618 whole entry, looked up): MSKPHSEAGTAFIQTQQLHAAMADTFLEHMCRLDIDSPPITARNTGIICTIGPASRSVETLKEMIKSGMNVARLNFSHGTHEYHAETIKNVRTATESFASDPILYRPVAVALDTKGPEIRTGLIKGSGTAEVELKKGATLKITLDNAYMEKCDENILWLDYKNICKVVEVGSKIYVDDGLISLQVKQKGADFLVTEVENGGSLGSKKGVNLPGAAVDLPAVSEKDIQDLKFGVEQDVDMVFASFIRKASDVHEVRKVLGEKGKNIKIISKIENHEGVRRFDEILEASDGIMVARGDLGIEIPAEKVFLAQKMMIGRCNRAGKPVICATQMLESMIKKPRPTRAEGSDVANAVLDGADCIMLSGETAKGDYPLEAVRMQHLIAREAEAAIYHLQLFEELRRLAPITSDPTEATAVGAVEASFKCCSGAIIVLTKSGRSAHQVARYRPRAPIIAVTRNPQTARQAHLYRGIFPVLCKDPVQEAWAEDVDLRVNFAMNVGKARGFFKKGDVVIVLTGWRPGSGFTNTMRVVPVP
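Kinase-Glo luminescence reports ATP generated from ADP (0.1 mM) and PEP (0.5 mM) by purified hPK-M2 after 1 h at room temperature, pH 7.2 imidazole buffer; intermediate enzyme activity allows detecting inhibitors and activators.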
Large screens that a line does not name were inactive. Compounds with a hit are over-represented: about 2% of the library has one in this group of screens. Unless noted, the call rests on the fitted dose curve; in most records, active means well fitted curve in the direction sought with a large enough effect; inconclusive means small, poorly fitted or top-dose-only effect, or another doubt; inactive means no such curve, though single readings can be large; an effect the other way counts as inactive or inconclusive.

CC1(CCc2ccc3c(c2)OCO3)NC(=O)c2ccccc2N1 (stereo unspecified)	ClpP mod 28µM
C=CCn1c(SCC(=O)Nc2ccc(-c3nc4ccc(C)cc4s3)cc2)nnc1-c1ccccc1	ClpP mod 15.8µM, NPSR antagonist inconclusive
CCCc1nc2oc3c(NCC(C)O)ncnc3c2c2c1CCCC2 (stereo unspecified)	none
CCOC(=O)C1CCN(C(=O)CCS(=O)(=O)c2ccc3c(c2)CCN3C(=O)CC)CC1	ClpP mod 20µM
CNc1nn(-c2cccc(Cl)c2)nc1N	ClpP mod 32µM
CCOc1ccc(CNC(=O)c2cnc3sc(N4CCOCC4)nn3c2=O)cc1	none (no result: IL-2 act, NPSR antagonist, PKM2 activator)
C=CCn1cc(-c2ccccc2)cc(C#N)c1=O	ClpP mod inconclusive
Cc1nc(C(=O)NC2CC2)sc1C1(C)CC(c2ccccc2)=NO1 (stereo unspecified)	none
CCOC(=O)c1cnc(SCC(C)C)nc1N	none
CCOc1ccc2[nH]c(=O)c(CN(CCO)C(=O)c3ccc(F)cc3)cc2c1	ClpP mod 22µM
COc1ccccc1N1CCN(C(=O)CSc2ncccc2-c2nc3ccccc3[nH]2)CC1	ClpP mod inconclusive
CCN(CC)CCCN(Cc1cc2cc(OC)c(OC)cc2[nH]c1=O)C(=O)Nc1ccccc1	ClpP mod 32µM
COCCCNC(=O)CSc1nc2ccccc2c(=O)n1Cc1ccc2c(c1)OCO2	ClpP mod 28µM
O=C(NC1CCS(=O)(=O)C1)c1ccc(Br)o1 (stereo unspecified)	none (no result: ClpP mod, NPSR antagonist, PKM2 activator)
COc1cccc2c1Oc1ncccc1N(c1ccc(C(=O)NCc3ccccc3C)s1)C2	ClpP mod 32µM (no result: IL-2 act, NPSR antagonist, PKM2 activator)
CCC(=O)Nc1c(C#N)c2nc3ccccc3nc2n1-c1ccccc1C	ClpP mod 3.55µM
Nc1ccc2c(c1)-c1ccccc1S(=O)(=O)N2	NPSR antagonist inconclusive
CCOC(=O)c1ccccc1N=N/C(C(C)=O)=C(/C)O	ClpP mod 28.2µM
OCC1OC(n2cnc3c(SCc4ccccc4)ncnc32)C(O)C1O (stereo unspecified)	none (no result: NPSR antagonist, PKM2 activator)
CCCCNC(=O)c1ccc2c(c1)NC(=O)C(CS(=O)(=O)Cc1ccc(F)cc1Cl)N2 (stereo unspecified)	ClpP mod 40µM (no result: IL-2 act, NPSR antagonist, PKM2 activator)
CCOC(=O)c1cnc2c(C(F)(F)F)cccc2c1N1CCN(C)CC1	none (no result: ClpP mod, NPSR antagonist, PKM2 activator)
CCN(CC(=O)NC1CCS(=O)(=O)C1)S(=O)(=O)c1ccc2ccccc2c1 (stereo unspecified)	ClpP mod 25.1µM
COc1ccc(-c2cc(C(F)(F)F)nc(NCCc3ccccc3)n2)cc1	none (no result: IL-2 act, NPSR antagonist, PKM2 activator)
COc1cc2c(cc1NS(=O)(=O)N1CCCCC1)oc1ccccc12	ClpP mod 32µM
CCCCn1c(SCN2C(=O)c3ccccc3C2=O)nc2cc(S(N)(=O)=O)ccc21	PKM2 activator 15.8µM
CCn1c(SC(C)C)nnc1-c1cc(-c2ccccc2)sc1N	none
CCN(Cc1ccncc1)S(=O)(=O)c1ccc(C(C)=O)cc1	NPSR antagonist inconclusive, PKM2 activator 22.4µM
Cc1cc(S(=O)(=O)Nc2ccc(C(=O)NC3CC3)cc2)ccc1F	none (no result: NPSR antagonist, PKM2 activator)
CCNc1nc(NC(C)C)nc(N(C#N)CCOc2ccc(Cl)cc2Cl)n1	NPSR antagonist 10µM
COc1ccc(-c2n[nH]c(=S)o2)c(OC)c1	ClpP mod 25µM
CC(C)C(CCN1C(=O)c2ccccc2C1=O)c1ccco1 (stereo unspecified)	none
CCCCn1c(N)c(Sc2ccc(C)cc2)c(=O)[nH]c1=O	PKM2 activator 16µM
O=C1c2ccccc2C2(c3ccccc3)N1CCN2C(=O)C(Cl)(Cl)Cl (stereo unspecified)	none (no result: NPSR antagonist, PKM2 activator)
CC(=O)NC(=S)Nc1ccc(-c2nc3ccc(C)cc3s2)cc1	NPSR antagonist 10µM
CCn1c(C)c(C)c2cc(C(=O)NCc3ccc(F)cc3)ccc21	none (no result: IL-2 act, NPSR antagonist, PKM2 activator)
CCOc1ccccc1N1CCN(c2nc(N)c(C#N)c(CC#N)c2C#N)CC1	none
COCCN1C=C(C(=O)OC)C(c2ccccc2C(F)(F)F)C(C(=O)OC)=C1	none
Cc1nnc(NC(=O)c2sc3ccccc3c2Cl)s1	none
O=C1OCCC1Sc1ncnc2sccc12 (stereo unspecified)	none
CCCCCCCC(=O)Nc1ccc(C(=O)N/N=C/c2cccc([N+](=O)[O-])c2)cc1	ClpP mod 28.2µM
Cn1c(CNC(=O)c2ccccc2F)nnc1SCC(=O)N1CCN(c2ccccc2)CC1	none (no result: ClpP mod)
COc1ccc(CCNC(=O)c2ccc3c(c2)c(C)c(C)n3Cc2ccc(F)cc2)c(OC)c1OC	ClpP mod 25µM (no result: IL-2 act, NPSR antagonist, PKM2 activator)
C/C(=C\c1cccc(Br)c1)C(=O)c1c(C)cc(C)[nH]c1=O	none (no result: NPSR antagonist, PKM2 activator)
O=C(CN1C(=O)C(=O)c2ccccc21)NCCc1ccccc1	PKM2 activator 32µM
CCOc1ccccc1N	none (no result: NPSR antagonist, PKM2 activator)
CCCN1C(=O)/C(=C/c2ccc(C)o2)SC1=Nc1ccc(OCC)cc1	PKM2 activator 13µM
O=C(COC(=O)CCN1C(=O)C2CC=CCC2C1=O)NCCc1ccc(F)cc1 (stereo unspecified)	none (no result: NPSR antagonist, PKM2 activator)
O=c1oc2ccccc2cc1-c1nc2c(s1)CCCC2	ClpP mod 35µM, NPSR antagonist inconclusive
O=C1NC(c2ccc3c(c2)OCO3)Nc2ccccc21 (stereo unspecified)	ClpP mod 32µM
Brc1ccc2[nH]c3c(N4CCc5ccccc5C4)ncnc3c2c1	ClpP mod 32µM, NPSR antagonist inconclusive
O=C(c1ccc(=O)oc1)N1CCOCC1	ClpP mod 31.6µM
CCOC(=O)c1c(CSc2ccccc2)n(C)c2ccc(O)c(CN3CCOCC3)c12	NPSR antagonist 7.9µM
COc1cc(NS(=O)(=O)c2cc3[nH]c(=O)c(=O)[nH]c3cc2C)cc(OC)c1OC	PKM2 activator 7.1µM (no result: NPSR antagonist)
Cc1ccc(O)c(C(=O)c2cc(C#N)c3nc4ccccc4n3c2)c1	none (no result: ClpP mod)
CCCCCCC(=O)Nc1ccc(C(=O)N/N=C/c2cccnc2)cc1	none
CCc1cc2c(NC(Cc3ccccc3)C(=O)O)nc(C)nc2s1 (stereo unspecified)	none (no result: NPSR antagonist)
CC(C)OCc1cc(CN2CCN(c3ccccc3)CC2)c(O)c2ncccc12	none (no result: IL-2 act, NPSR antagonist, PKM2 activator)
Cn1c(=S)n(/N=C/c2cccs2)c2ccccc21	none (no result: ClpP mod)
COc1ccc(CCNC(=O)c2cnc3sc(N4CCCC4)nn3c2=O)cc1OC	ClpP mod 11.2µM (no result: IL-2 act, NPSR antagonist, PKM2 activator)
COc1ccc2oc(C(=O)OCC(=O)N3CCCCC3C)c(C)c2c1 (stereo unspecified)	ClpP mod 8.9µM (no result: NPSR antagonist, PKM2 activator)
Clc1ccc2[nH]c3c(N4CCC5(CC4)OCCO5)ncnc3c2c1	ClpP mod 13µM, NPSR antagonist inconclusive
CN(C)/C=C(\C(=O)c1ccc(F)cc1F)c1nnnn1-c1ccccc1	PKM2 activator 15.8µM
Cc1ccc(N2C(=O)C3C(C2=O)C2C=CC3C23CC3)c([N+](=O)[O-])c1 (stereo unspecified)	none (no result: ClpP mod)
C=CCNC(=O)c1ccc(N(C)S(=O)(=O)c2ccc(OC)cc2)cc1	none
CN(c1ccc(C(=O)NCCSC(C)(C)C)cc1)S(C)(=O)=O	ClpP mod 10µM
COc1ccccc1C1C2=C(N=c3s/c(=C/c4cccc(OCC(=O)O)c4)c(=O)n31)c1ccccc1CC2 (stereo unspecified)	none
CCCSc1nc(N)nc(-c2cccs2)c1C#N	ClpP mod 25.1µM
O=C(Nc1ccc(NC(=O)c2ccc3c(c2)OCCO3)cc1)c1ccccc1	none (no result: ClpP mod, NPSR antagonist)
